From PubChem BioAssay (EPA / NIEHS)
Results filed as inconclusive are left out. Active and inactive are the calls of the source. The calls were made as follows, unless noted: active = hit-call score of the fitted dose curve at least 0.9, where 1 is the maximum; inactive = score below 0.9.

Assays:
[1] = target: Myc proto-oncogene protein (Homo sapiens) (UniProt P01106); assay: ATG_Myc_CIS: Attagene CIS-FACTORIAL HepG2 Assay for human Myelocytomatosis (Myc) Proto-Oncogene Transcription Factor (AID 2282990); conditions: HepG2, Attagene cis-reporter transcription factor activity; actives raise or lower the signal
Myc proto-oncogene protein (Homo sapiens), sequence (P01106 whole entry, looked up, the tested form may be a part): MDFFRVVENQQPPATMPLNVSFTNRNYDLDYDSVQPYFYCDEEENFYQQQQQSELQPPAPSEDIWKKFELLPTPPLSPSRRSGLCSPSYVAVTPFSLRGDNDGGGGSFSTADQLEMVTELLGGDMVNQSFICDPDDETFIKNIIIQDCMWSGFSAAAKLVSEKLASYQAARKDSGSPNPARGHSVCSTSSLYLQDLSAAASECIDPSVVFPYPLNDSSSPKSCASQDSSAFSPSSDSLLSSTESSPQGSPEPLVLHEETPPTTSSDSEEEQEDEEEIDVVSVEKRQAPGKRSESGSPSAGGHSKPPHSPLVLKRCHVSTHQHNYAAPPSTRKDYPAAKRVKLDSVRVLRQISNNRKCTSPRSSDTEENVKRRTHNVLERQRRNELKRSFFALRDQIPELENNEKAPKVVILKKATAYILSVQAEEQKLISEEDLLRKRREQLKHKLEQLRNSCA
Summary of the method: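 After 24 h chemical treatment of HepG2 cells carrying multiplexed cis-regulated reporter constructs, reporter transcripts quantified by RT-PCR and capillary electrophoresis of fluorescent fragments. Gain or loss fitted against DMSO baseline.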

[2] = ATG_NF_kB_CIS: Attagene CIS-FACTORIAL HepG2 Assay for human Nuclear Factor Kappa B (NF-kB) (AID 2282991); conditions: HepG2 Attagene cis-factorial NF-kB reporter mRNA; actives raise or lower the signal
Summary of the method: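 Fluorescence of labelled RT-PCR products separated by capillary electrophoresis gives reporter mRNA levels from transfected HepG2 cells exposed 24 h; values are fitted in both directions relative to DMSO.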

[3] = ATG_NRF2_ARE_CIS: Attagene CIS-FACTORIAL HepG2 Assay for human Nuclear Factor Erythroid 2 Related Factor 2 (NFR2) response to Antioxidant Response Elements (ARE) (AID 2282992); conditions: HepG2 Attagene ARE/NRF2 reporter, transcription factor activity; actives raise or lower the signal
Summary of the method: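 HepG2 cells transiently transfected with multiplexed cis-regulated reporter transcription units measure endogenous transcription factor activity. Reporter mRNA at 24 h is quantified by RT-PCR, fluorescent labelling and capillary electrophoresis, with bidirectional fitting relative to DMSO.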

[4] = ATG_Oct_MLP_CIS: Attagene CIS-FACTORIAL HepG2 Assay for human Octamer-Binding Transcription Factor (Oct) (AID 2282993); conditions: HepG2 Attagene cis-factorial Oct reporter, mRNA; actives raise or lower the signal
Summary of the method: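 Readout is reporter transcript level from RT-PCR with fluorescent primer extension and capillary electrophoresis, fitted in both directions against DMSO. Transfected HepG2 reporter units report endogenous factor activity after 24 h dosing.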

[5] = target: Cellular tumor antigen p53 (Homo sapiens) (UniProt P04637); assay: ATG_p53_CIS: Attagene CIS-FACTORIAL HepG2 Assay for human p53 Transcription Factor (AID 2282994); conditions: HepG2 p53 cis-element reporter, Attagene mRNA; actives raise or lower the signal
Cellular tumor antigen p53 (Homo sapiens), sequence (P04637 whole entry, looked up): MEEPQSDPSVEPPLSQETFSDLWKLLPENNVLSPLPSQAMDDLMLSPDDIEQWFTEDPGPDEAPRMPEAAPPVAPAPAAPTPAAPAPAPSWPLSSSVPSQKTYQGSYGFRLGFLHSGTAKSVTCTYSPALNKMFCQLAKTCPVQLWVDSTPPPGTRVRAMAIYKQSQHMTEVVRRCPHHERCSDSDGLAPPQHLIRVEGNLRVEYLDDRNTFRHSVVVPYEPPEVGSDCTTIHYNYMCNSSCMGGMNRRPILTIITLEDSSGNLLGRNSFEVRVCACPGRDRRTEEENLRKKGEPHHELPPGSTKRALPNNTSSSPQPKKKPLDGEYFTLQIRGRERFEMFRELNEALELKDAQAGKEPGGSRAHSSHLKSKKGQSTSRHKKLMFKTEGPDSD
Summary of the method: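 HepG2 cells transiently transfected with multiplexed cis-regulated reporter transcription units read endogenous TF activity. After 24 h compound exposure, reporter mRNA was quantified by RT-PCR, fluorescent labelling, HpaI digestion and capillary electrophoresis; bidirectional fits versus DMSO baseline.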

[6] = target: human Peroxisome Proliferator-activated Receptor alpha (PPARa), PPARA (gene 5465) (UniProt Q07869); assay: ATG_PPARa_TRANS: Attagene TRANS-FACTORIAL HepG2 Assay for human Peroxisome Proliferator-activated Receptor alpha (PPARa) (AID 2283001; active = hit-call score of the fitted dose curve at least 0.9, where 1 is the maximum)
human Peroxisome Proliferator-activated Receptor alpha (PPARa), PPARA (gene 5465), sequence (Q07869 whole entry, looked up, the tested form may be a part): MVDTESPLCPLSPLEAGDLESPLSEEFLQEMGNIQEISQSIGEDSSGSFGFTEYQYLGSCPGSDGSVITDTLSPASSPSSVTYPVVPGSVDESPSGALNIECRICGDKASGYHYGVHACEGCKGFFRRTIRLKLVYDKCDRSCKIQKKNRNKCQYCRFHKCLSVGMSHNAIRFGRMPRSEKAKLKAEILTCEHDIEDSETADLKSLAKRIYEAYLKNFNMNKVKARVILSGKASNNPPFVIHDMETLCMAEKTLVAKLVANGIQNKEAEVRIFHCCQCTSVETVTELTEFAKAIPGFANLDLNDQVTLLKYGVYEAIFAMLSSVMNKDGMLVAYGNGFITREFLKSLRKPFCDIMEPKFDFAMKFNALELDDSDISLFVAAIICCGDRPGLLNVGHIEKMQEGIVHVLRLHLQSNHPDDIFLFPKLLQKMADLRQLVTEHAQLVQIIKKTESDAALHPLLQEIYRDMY
Summary of the method: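 Reporter transcripts from GAL4-UAS units in transfected HepG2 were quantified 24 h after dosing. Detection used reverse transcription, PCR, fluorescent primer extension and capillary electrophoresis, with DMSO as baseline.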

[7] = target: human Peroxisome Proliferator-activated Receptor delta (PPARd), PPARD (gene 5467) (UniProt Q03181); assay: ATG_PPARd_TRANS: Attagene TRANS-FACTORIAL HepG2 Assay for human Peroxisome Proliferator-activated Receptor delta (PPARd) (AID 2283002; active = hit-call score of the fitted dose curve at least 0.9, where 1 is the maximum)
human Peroxisome Proliferator-activated Receptor delta (PPARd), PPARD (gene 5467), sequence (Q03181 whole entry, looked up, the tested form may be a part): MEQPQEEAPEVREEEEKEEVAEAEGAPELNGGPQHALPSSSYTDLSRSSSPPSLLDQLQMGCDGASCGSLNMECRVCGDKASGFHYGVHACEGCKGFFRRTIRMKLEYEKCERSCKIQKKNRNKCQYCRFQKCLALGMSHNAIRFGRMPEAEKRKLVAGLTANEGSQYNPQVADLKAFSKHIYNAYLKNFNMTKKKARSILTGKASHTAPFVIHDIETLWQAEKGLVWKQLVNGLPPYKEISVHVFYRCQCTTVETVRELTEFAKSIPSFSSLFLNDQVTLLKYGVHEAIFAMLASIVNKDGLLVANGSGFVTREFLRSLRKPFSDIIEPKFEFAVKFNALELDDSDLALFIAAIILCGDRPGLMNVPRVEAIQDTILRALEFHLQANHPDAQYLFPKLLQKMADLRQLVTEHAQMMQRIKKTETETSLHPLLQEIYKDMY
Summary of the method: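 Read-out is induced reporter mRNA, quantified by RT-PCR with fluorescent labelling and capillary electrophoresis after 24 h dosing. Cells are HepG2 transiently carrying multiple GAL4-UAS reporter units driven by exogenous NR-GAL4 chimeras; DMSO serves as baseline.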

[8] = target: human Retinoic Acid Receptor beta (RARb), RARB (gene 5915) (UniProt P10826); assay: ATG_RARb_TRANS: Attagene TRANS-FACTORIAL HepG2 Assay for human Retinoic Acid Receptor beta (AID 2283004; active = hit-call score of the fitted dose curve at least 0.9, where 1 is the maximum)
human Retinoic Acid Receptor beta (RARb), RARB (gene 5915), sequence (P10826 whole entry, looked up, the tested form may be a part): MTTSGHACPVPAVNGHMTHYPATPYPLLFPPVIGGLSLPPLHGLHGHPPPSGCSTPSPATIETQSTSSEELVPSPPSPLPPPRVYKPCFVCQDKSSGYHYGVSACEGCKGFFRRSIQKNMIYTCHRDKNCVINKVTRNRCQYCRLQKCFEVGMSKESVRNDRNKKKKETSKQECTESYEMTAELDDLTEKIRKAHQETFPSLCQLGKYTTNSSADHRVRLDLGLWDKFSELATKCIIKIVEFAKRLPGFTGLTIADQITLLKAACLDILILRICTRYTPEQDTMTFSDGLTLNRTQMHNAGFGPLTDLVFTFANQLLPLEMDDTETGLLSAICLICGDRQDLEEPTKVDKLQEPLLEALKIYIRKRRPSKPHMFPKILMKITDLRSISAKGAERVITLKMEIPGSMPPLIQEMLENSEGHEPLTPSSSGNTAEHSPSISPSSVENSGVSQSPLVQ
Summary of the method: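 HepG2, transient MRTU transfection, NR–Gal4 chimera, 24 h treatment; RT-PCR plus CE fluorescence detection of reporter mRNA; gain of signal vs DMSO.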

[9] = target: Retinoic acid receptor alpha (Homo sapiens) (UniProt P10276); assay: ATG_RARa_TRANS: Attagene TRANS-FACTORIAL HepG2 Assay for human Retinoic Acid Receptor alpha (RARa) (AID 2283005; active = hit-call score of the fitted dose curve at least 0.9, where 1 is the maximum)
Retinoic acid receptor alpha (Homo sapiens), sequence (P10276 whole entry, looked up, the tested form may be a part): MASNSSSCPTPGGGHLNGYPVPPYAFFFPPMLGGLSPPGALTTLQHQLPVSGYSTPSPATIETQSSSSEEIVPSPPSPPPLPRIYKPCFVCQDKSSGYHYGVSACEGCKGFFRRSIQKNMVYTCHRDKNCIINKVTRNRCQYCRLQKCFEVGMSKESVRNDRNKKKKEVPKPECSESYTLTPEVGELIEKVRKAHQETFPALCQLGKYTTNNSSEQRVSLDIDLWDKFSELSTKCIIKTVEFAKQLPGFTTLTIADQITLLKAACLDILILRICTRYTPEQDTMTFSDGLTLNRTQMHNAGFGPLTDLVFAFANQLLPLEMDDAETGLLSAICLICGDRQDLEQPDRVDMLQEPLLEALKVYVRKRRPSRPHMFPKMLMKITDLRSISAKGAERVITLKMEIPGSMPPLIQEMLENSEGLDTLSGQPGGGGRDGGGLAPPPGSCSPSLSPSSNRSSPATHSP
Summary of the method: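 Reporter transcripts, measured by RT-PCR with fluorescent labeling and capillary electrophoresis after 24 h dosing, reflect activity of an exogenous human RARa–GAL4 fusion in transiently transfected HepG2. Fitted for increase relative to DMSO.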

[10] = target: Peroxisome proliferator-activated receptor gamma (Homo sapiens) (UniProt P37231); assay: ATG_PPARg_TRANS: Attagene TRANS-FACTORIAL HepG2 Assay for human Peroxisome Proliferator-activated Receptor-gamma (PPARg) (AID 2283007; active = hit-call score of the fitted dose curve at least 0.9, where 1 is the maximum)
Peroxisome proliferator-activated receptor gamma (Homo sapiens), sequence (P37231 whole entry, looked up): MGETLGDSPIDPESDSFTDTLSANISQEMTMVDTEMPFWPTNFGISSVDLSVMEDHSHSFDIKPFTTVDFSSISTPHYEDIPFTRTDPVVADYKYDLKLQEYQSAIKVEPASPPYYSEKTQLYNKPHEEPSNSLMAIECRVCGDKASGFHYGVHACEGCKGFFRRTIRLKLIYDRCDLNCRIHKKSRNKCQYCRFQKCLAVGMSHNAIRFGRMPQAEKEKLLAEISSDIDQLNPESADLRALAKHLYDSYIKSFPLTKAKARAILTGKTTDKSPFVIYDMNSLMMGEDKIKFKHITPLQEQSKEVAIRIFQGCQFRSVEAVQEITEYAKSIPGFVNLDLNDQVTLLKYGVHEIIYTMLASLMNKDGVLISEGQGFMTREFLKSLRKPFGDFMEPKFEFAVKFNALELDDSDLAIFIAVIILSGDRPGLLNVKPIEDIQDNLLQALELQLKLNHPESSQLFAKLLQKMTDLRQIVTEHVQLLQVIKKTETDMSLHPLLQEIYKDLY
Summary of the method: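 Twenty-four hours after chemical dosing of transiently transfected HepG2 cells, isolated RNA was converted to cDNA, reporter sequences amplified and 6-FAM-labelled, then HpaI-digested and analysed by capillary electrophoresis. Signal increase against DMSO was fitted.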

[11] = target: Nuclear receptor subfamily 1 group I member 2 (Homo sapiens) (UniProt O75469); assay: ATG_PXR_TRANS: Attagene TRANS-FACTORIAL HepG2 Assay for human Pregnane X Receptor (PXR) (AID 2283008; active = hit-call score of the fitted dose curve at least 0.9, where 1 is the maximum)
Nuclear receptor subfamily 1 group I member 2 (Homo sapiens), sequence (O75469 whole entry, looked up, the tested form may be a part): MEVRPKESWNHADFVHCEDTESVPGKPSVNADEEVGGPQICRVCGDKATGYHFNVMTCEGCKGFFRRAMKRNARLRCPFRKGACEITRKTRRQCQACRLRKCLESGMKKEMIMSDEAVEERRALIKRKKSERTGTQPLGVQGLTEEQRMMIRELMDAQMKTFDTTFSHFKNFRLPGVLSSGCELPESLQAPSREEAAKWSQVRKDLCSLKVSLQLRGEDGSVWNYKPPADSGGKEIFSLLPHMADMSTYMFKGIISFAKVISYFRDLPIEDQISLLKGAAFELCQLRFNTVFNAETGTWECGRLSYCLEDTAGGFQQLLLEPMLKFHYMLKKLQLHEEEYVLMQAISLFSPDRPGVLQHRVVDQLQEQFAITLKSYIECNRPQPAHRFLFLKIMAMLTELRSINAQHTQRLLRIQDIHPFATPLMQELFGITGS
Summary of the method: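 HepG2 cells transiently transfected with multiple reporter units, here a PXR-GAL4 chimera driving a GAL4-UAS reporter; 24 h compound exposure. Reporter mRNA measured by RT-PCR, FAM labelling and capillary electrophoresis; gain of signal fitted against DMSO baseline.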

[12] = target: human Retinoic Acid Receptor gamma (RARg), RARG (gene 5916) (UniProt P13631); assay: ATG_RARg_TRANS: Attagene TRANS-FACTORIAL HepG2 Assay for human Retinoic Acid Receptor gamma (RARg) (AID 2283009; active = hit-call score of the fitted dose curve at least 0.9, where 1 is the maximum)
human Retinoic Acid Receptor gamma (RARg), RARG (gene 5916), sequence (P13631 whole entry, looked up, the tested form may be a part): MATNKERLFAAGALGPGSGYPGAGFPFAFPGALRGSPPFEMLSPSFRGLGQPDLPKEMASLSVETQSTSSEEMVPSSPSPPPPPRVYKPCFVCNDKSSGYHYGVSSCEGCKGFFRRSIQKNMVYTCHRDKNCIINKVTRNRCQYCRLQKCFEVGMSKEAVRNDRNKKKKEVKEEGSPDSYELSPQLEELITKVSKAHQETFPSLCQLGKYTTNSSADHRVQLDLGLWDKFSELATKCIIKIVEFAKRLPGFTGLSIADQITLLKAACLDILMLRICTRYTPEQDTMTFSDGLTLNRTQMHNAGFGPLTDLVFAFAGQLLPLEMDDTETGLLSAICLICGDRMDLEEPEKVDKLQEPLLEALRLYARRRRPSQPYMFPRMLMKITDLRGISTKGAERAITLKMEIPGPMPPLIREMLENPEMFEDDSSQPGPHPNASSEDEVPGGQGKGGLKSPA
Summary of the method: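 HepG2, RARg-GAL4 TRANS system, 24 h exposure; reporter mRNA by RT-PCR + CE fluorescence; increase over DMSO.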

[13] = target: human RAR-related Orphan Receptor gamma (RORg), RORC (gene 6097) (UniProt P51449); assay: ATG_RORg_TRANS: Attagene TRANS-FACTORIAL HepG2 Assay for human RAR-related Orphan Receptor gamma (RORg) (AID 2283011; active = hit-call score of the fitted dose curve at least 0.9, where 1 is the maximum)
human RAR-related Orphan Receptor gamma (RORg), RORC (gene 6097), sequence (P51449 whole entry, looked up, the tested form may be a part): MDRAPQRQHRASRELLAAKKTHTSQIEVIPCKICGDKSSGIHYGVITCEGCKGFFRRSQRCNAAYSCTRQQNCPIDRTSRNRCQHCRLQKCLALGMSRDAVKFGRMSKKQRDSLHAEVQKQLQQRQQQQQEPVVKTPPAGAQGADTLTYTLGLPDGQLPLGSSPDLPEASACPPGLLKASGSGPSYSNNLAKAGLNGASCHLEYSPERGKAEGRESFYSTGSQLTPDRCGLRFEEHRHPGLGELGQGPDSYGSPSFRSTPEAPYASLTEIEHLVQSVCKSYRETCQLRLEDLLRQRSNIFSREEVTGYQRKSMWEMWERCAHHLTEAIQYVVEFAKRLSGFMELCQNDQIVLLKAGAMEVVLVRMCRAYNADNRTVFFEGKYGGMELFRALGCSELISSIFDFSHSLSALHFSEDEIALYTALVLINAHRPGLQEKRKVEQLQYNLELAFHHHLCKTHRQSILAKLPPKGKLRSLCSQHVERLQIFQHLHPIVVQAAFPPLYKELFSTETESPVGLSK
Summary of the method: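 Activity is scored as increase in GAL4-UAS reporter mRNA over DMSO, detected by fluorescent RT-PCR and capillary electrophoresis in HepG2 cells transiently expressing a RORg-Gal4 chimera, 24 h after dosing.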

[14] = target: human RAR-related Orphan Receptor beta (RORb), RORB (gene 6096) (UniProt Q92753); assay: ATG_RORb_TRANS: Attagene TRANS-FACTORIAL HepG2 Assay for human RAR-related Orphan Receptor beta (RORb) (AID 2283010; active = hit-call score of the fitted dose curve at least 0.9, where 1 is the maximum)
Summary of the method: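 In this TRANS-format test, human HepG2 cells express chimeric NR-Gal4 fusion proteins driving GAL4-UAS reporters. After 24 h dosing, reporter transcripts are measured by fluorescent RT-PCR/capillary electrophoresis, with DMSO as negative control.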

For `C[Si]1(C)O[Si](C)(C)O[Si](C)(C)O1`, the outcome [1] was “inactive”, the outcome [2] was “inactive” and the outcome [3] was “inactive”. For the same molecule, the outcome [4] was “inactive”, the outcome [5] was “inactive” and the outcome [6] was “inactive”. For the same molecule, the outcome [7] was “inactive”, the outcome [8] was “inactive” and the outcome [9] was “inactive”. For the same molecule, the outcome [10] was “inactive”, the outcome [11] was “inactive” and the outcome [12] was “inactive”.

With `C=C(C#N)C(=O)OCC` the outcome [1] was “inactive”, the AC50 [2] was 100 µM (active) and the outcome [3] was “inactive”. For the same molecule, the outcome [4] was “inactive”, the AC50 [5] was 80 µM (active) and the outcome [6] was “inactive”. The outcome [10] was “inactive”, the outcome [11] was “inactive” and the outcome [13] was “inactive”.

In the case of `CC(=O)O[C@@H]1CC2CCC1(C)C2(C)C` (stereo partly specified), the outcome [1] is reported as “inactive”, the outcome [2] is reported as “inactive” and the outcome [3] is reported as “inactive”. For the same molecule, the outcome [4] was “inactive”, the outcome [5] was “inactive” and the outcome [6] was “inactive”. The outcome [10] was “inactive”, the outcome [12] was “inactive” and the outcome [14] was “inactive”.

In the case of `CCCCCCCCCCCCCCN(CCO)CCO`, the outcome [1] is reported as “inactive”, the outcome [2] is reported as “inactive” and the AC50 [3] is reported as 11.1 µM (active). The outcome [4] was “inactive”, the outcome [5] was “inactive” and the outcome [6] was “inactive”. The outcome [8] was “inactive”, the outcome [9] was “inactive” and the outcome [11] was “inactive”. The outcome [12] was “inactive”.

For `O=C(O)CNc1ccccc1`, the outcome [1] was “inactive”, the outcome [2] was “inactive” and the outcome [3] was “inactive”. The outcome [4] was “inactive”, the outcome [5] was “inactive” and the outcome [6] was “inactive”. For the same molecule, the outcome [8] was “inactive”, the outcome [9] was “inactive” and the outcome [10] was “inactive”. The AC50 [11] was 27.3 µM (active), the outcome [12] was “inactive” and the outcome [14] was “inactive”.

With `CCOCCOCCOCC` the outcome [1] was “inactive”, the outcome [2] was “inactive” and the outcome [3] was “inactive”. The outcome [4] was “inactive”, the outcome [5] was “inactive” and the outcome [6] was “inactive”. The outcome [9] was “inactive” and the outcome [10] was “inactive”.

With `CCC(C)=O` the outcome [1] was “inactive”, the outcome [2] was “inactive” and the outcome [3] was “inactive”. The outcome [4] was “inactive”, the outcome [5] was “inactive” and the outcome [6] was “inactive”. The outcome [12] was “inactive”.

In the case of `OCC#CCO`, the outcome [1] is reported as “inactive”, the outcome [2] is reported as “inactive” and the outcome [3] is reported as “inactive”. The outcome [4] was “inactive”, the outcome [5] was “inactive” and the outcome [6] was “inactive”. The outcome [8] was “inactive”, the outcome [9] was “inactive” and the outcome [10] was “inactive”. For the same molecule, the outcome [13] was “inactive”.

In the case of `COc1cc(CCC(C)=O)ccc1O`, the outcome [1] is reported as “inactive”, the outcome [2] is reported as “inactive” and the outcome [3] is reported as “inactive”. For the same molecule, the outcome [4] was “inactive”, the outcome [5] was “inactive” and the outcome [6] was “inactive”. For the same molecule, the outcome [9] was “inactive”, the outcome [10] was “inactive” and the outcome [11] was “inactive”.

With `CC1=NN(c2ccc(S(=O)(=O)O)cc2)C(=O)C1` the outcome [1] was “inactive”, the outcome [2] was “inactive” and the outcome [3] was “inactive”. The outcome [4] was “inactive”, the outcome [5] was “inactive” and the outcome [6] was “inactive”. For the same molecule, the outcome [8] was “inactive”, the outcome [9] was “inactive” and the outcome [11] was “inactive”. The outcome [12] was “inactive” and the outcome [13] was “inactive”.

For `CCCC(=O)OC(C)(C)Cc1ccccc1`, the outcome [1] was “inactive”, the outcome [2] was “inactive” and the AC50 [3] was 145 µM (active). For the same molecule, the outcome [4] was “inactive”, the outcome [5] was “inactive” and the outcome [6] was “inactive”. The outcome [7] was “inactive”, the outcome [10] was “inactive” and the outcome [11] was “inactive”. For the same molecule, the outcome [13] was “inactive”.

In the case of `CCOC(=O)c1ccc(N)cc1`, the outcome [1] is reported as “inactive”, the outcome [2] is reported as “inactive” and the outcome [3] is reported as “inactive”. For the same molecule, the outcome [4] was “inactive”, the outcome [5] was “inactive” and the outcome [6] was “inactive”. The outcome [10] was “inactive”, the outcome [11] was “inactive” and the outcome [13] was “inactive”.
